# According to publication PMC6602471:
# Target: RUNX1 (Homo sapiens, UniProt Q01196 1-453)
# Test: custom PBM; custom protein-binding microarray; buffer, salt, pH and temperature not stated; high values mean tight binding
# Conditions: dsDNA, one strand shown
# RUNX1, sequence (Q01196 whole entry): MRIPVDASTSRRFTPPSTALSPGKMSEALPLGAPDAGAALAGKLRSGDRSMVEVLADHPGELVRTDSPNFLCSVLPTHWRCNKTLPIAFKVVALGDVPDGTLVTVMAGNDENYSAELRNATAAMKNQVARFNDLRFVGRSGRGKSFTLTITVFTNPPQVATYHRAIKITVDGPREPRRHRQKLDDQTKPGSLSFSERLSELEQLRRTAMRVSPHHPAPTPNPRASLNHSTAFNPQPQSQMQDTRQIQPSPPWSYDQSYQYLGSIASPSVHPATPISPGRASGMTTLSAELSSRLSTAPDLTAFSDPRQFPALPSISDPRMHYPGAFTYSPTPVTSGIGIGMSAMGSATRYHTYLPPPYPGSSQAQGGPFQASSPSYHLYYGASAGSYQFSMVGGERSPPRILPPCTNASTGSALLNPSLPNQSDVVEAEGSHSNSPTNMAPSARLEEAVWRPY
row,Sequence,binding signal
1,GCATACAGCTGACGTCAGCCACATACGCACACATACACATACACACATACACATACGCAC,11 log fluorescence intensity
2,CGCGCACTCTGTGGTTTCGCACATACGCACACATACACATACACACATACACATACGCAC,12.3 log fluorescence intensity
3,GCATACGGCTGGCGTCAGCCACATACGCACACATACACATACACACATACACATACGCAC,11 log fluorescence intensity
4,GCGCACCTTTCCCGTAAATCATACACGCACACATACACATACACACATACACATACGCAC,10.9 log fluorescence intensity
5,GCATACGGGTGACGTCAGCCACATACGCACACATACACATACACACATACACATACGCAC,10.9 log fluorescence intensity
6,CGCGCACTCTCTGGTTGCGCACATACGCACACATACACATACACACATACACATACGCAC,10.9 log fluorescence intensity
7,GCGCACTTTTCCCGTAAATCATACACGCACACATACACATACACACATACACATACGCAC,11 log fluorescence intensity
8,GCGCACATTTCCCGTAACTCATACACGCACACATACACATACACACATACACATACGCAC,11 log fluorescence intensity
9,GCGCACATTTCCAGTAAATCATACACGCACACATACACATACACACATACACATACGCAC,10.9 log fluorescence intensity
10,CGCGCGCTCTGTGGTTGCGCACATACGCACACATACACATACACACATACACATACGCAC,11.2 log fluorescence intensity
11,CGCGCAATCTGTGGTTGCGCACATACGCACACATACACATACACACATACACATACGCAC,11.1 log fluorescence intensity
12,GCATACGGCTGACTTCAGCCACATACGCACACATACACATACACACATACACATACGCAC,10.9 log fluorescence intensity
13,GCATACGGCTGACCTCAGCCACATACGCACACATACACATACACACATACACATACGCAC,11 log fluorescence intensity
14,CGCGCACGCTGTGGTTGCGCACATACGCACACATACACATACACACATACACATACGCAC,11.2 log fluorescence intensity
15,GCGCACATTTCCCGTAAACCATACACGCACACATACACATACACACATACACATACGCAC,11 log fluorescence intensity
16,GCATACCGCTGACGTCAGCCACATACGCACACATACACATACACACATACACATACGCAC,10.9 log fluorescence intensity

row,Sequence,binding signal
1,GCGCACATTTCCCGCAAATCATACACGCACACATACACATACACACATACACATACGCAC,11.1 log fluorescence intensity
2,GCATACGGCCGACGTCAGCCACATACGCACACATACACATACACACATACACATACGCAC,11 log fluorescence intensity
3,GCGCACATTCCCCGTAAATCATACACGCACACATACACATACACACATACACATACGCAC,11 log fluorescence intensity
4,GCATACGGCTAACGTCAGCCACATACGCACACATACACATACACACATACACATACGCAC,11 log fluorescence intensity
5,GCGCACATTTCCCGTAAAGCATACACGCACACATACACATACACACATACACATACGCAC,11 log fluorescence intensity
6,CGCGCACACTGTGGTTGCGCACATACGCACACATACACATACACACATACACATACGCAC,11.2 log fluorescence intensity
7,GCATACGGCTGACGTCGGCCACATACGCACACATACACATACACACATACACATACGCAC,11 log fluorescence intensity
8,CGCGCACTCTGTGGTTGTGCACATACGCACACATACACATACACACATACACATACGCAC,11.3 log fluorescence intensity
9,GCGCACATTTTCCGTAAATCATACACGCACACATACACATACACACATACACATACGCAC,11.1 log fluorescence intensity
10,CGCGCACTCTGTGCTTGCGCACATACGCACACATACACATACACACATACACATACGCAC,10.9 log fluorescence intensity
11,CGCGCACTCTGTGGTTGGGCACATACGCACACATACACATACACACATACACATACGCAC,11.6 log fluorescence intensity
12,GCATACGGCTGACGTCAGCAACATACGCACACATACACATACACACATACACATACGCAC,10.9 log fluorescence intensity
13,GCGCACATTTGCCGTAAATCATACACGCACACATACACATACACACATACACATACGCAC,10.9 log fluorescence intensity
14,CGCGCACTCTGTGGTTGCACACATACGCACACATACACATACACACATACACATACGCAC,11.6 log fluorescence intensity
15,GCATACGGCTCACGTCAGCCACATACGCACACATACACATACACACATACACATACGCAC,10.9 log fluorescence intensity
16,GCGCACATTTCCCGTACATCATACACGCACACATACACATACACACATACACATACGCAC,11 log fluorescence intensity
